Among the data in ChEMBL document CHEMBL3988442, “University of Dundee, Small-Polar-MMV Screening Library” (2021) are Percent Effect values, retold here.

SMILES strings stand for the structures. For some of these results: Potency and affinity values are given separately.

Holding throughout (design): scale not given: direction of the effect not stated beside the values
Test [1] addresses Protein translocase subunit SecA (Escherichia coli (strain K12)) (UniProt P10408). Nature of the test: Assay to Identify E. coli SecA ATPase Inhibitors. The class given is functional. The following applies: 30 µM.
For test [2], the target named is T1, Ubiquitin-activating enzyme e1, putative (Leishmania donovani (strain BPK282A1)) (UniProt E9BSI1).
T1 sequence (whole entry): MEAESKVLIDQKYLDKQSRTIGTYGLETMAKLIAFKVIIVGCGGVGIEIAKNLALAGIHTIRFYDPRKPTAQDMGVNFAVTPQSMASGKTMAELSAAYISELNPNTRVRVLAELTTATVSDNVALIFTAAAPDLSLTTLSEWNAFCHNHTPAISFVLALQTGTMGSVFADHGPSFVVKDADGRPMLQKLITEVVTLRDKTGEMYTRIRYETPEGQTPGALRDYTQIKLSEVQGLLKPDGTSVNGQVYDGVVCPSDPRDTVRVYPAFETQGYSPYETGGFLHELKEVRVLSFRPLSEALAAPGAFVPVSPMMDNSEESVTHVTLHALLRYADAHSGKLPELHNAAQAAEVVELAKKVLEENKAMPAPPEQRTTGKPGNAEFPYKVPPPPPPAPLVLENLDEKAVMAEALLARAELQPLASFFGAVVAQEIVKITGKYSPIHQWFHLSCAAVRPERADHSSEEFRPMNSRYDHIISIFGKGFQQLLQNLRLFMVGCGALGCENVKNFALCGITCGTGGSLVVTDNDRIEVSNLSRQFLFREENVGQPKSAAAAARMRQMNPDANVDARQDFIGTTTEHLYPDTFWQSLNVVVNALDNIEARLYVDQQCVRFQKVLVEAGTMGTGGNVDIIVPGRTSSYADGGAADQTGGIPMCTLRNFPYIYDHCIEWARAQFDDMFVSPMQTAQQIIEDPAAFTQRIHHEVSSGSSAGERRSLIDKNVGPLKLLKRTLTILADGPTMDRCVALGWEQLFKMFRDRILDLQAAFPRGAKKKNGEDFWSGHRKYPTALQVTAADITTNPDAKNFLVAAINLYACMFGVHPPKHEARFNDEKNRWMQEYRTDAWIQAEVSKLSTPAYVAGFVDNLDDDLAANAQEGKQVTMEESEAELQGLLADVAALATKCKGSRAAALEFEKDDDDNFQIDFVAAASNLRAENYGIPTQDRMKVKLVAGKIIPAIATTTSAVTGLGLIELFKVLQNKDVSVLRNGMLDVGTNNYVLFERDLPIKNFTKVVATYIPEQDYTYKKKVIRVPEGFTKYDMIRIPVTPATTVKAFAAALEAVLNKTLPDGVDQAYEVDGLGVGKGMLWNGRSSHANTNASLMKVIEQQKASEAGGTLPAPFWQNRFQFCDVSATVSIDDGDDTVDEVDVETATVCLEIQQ
Nature of the test: Leishmania donovani Ubiquitin Activating Enzyme (LdE1). In kind it is functional. The note with it: 30 µM.

Test [3] concerns the target AMP-activated protein kinase, AMPK (Homo sapiens) (UniProt P54646+O43741+P54619+Q9UGJ0+Q9Y478+Q13131+Q9UGI9). Nature of the test: AMP-dependent Kinase enzyme assay. An in vitro enzyme assay that detects ADP turnover that is directly proportional to AMPK activity. This uses naive AMPK that is activated during the assay with MK-8722. In kind it is functional. The following applies: 30 µM.

Test [4] has as its target Sialic acid-binding Ig-like lectin 9 (Homo sapiens) (UniProt Q9Y336). Nature of the test: Hs-Siglec9 ALPHAscreen SOP 20170721. The following applies: 10 µM. On the technique in general: Bead proximity is the source of the signal in Alpha formats.
The test system of test [5] is Trypanosoma cruzi. Nature of the test: Trypanosoma cruzi phosphomannomutase and mannose-1-phosphate guanylyltransferase assay. In kind it is functional. The note with it: 10 µM.
Test [6] deals with T2, Arginase-2, mitochondrial (Homo sapiens) (UniProt P78540).
T2 sequence (whole entry): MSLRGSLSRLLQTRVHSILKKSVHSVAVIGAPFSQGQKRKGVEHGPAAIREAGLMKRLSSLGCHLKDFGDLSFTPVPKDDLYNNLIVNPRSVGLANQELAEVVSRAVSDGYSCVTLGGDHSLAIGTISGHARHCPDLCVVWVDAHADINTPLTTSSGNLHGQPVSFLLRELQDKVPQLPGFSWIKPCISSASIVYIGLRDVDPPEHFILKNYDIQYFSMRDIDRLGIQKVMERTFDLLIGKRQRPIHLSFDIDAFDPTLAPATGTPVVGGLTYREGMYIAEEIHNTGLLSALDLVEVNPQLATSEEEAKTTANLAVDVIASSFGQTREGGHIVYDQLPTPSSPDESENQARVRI
Nature of the test: in vitro enzyme assay to detect the production of urea directly proportional to the activity of Arginase II. Also: in the data most compounds retested in dose-response had high values. The class given is functional. The note with it: 33.3 µM.

In test [7] the target is T3, Proteasome subunit beta (Trypanosoma cruzi) (UniProt O96673).
T3 sequence (whole entry): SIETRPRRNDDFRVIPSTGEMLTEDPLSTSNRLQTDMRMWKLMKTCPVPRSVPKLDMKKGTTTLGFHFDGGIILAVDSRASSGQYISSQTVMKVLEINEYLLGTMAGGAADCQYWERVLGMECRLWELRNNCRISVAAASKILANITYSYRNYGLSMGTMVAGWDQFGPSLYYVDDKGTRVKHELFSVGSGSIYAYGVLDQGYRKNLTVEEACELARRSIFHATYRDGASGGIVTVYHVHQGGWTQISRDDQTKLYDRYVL
Nature of the test: Trypanosoma cruzi proteasome chymotrypsin-like activity (TcProtChymo) assay. Also: in the data most compounds retested in dose-response had high values. In kind it is functional. The note with it: 9.37 µM.

The species entered for test [8] is Homo sapiens. Nature of the test: To identify inhibition of the IFN signalling (Jak-Stat) pathway via expression of an eGFP reporter gene under the control of an IFN-stimulated response element (ISRE) containing MxA promoter. The class given is functional. The following applies: 30 µM. On the technique in general: Reporter assays use an easily measured gene product as a stand-in for the process of interest.

In test [9] the target is T4, Tyrosyl-tRNA synthetase, putative (Trypanosoma cruzi (strain CL Brener)) (UniProt Q4DSP6).
T4 sequence (whole entry): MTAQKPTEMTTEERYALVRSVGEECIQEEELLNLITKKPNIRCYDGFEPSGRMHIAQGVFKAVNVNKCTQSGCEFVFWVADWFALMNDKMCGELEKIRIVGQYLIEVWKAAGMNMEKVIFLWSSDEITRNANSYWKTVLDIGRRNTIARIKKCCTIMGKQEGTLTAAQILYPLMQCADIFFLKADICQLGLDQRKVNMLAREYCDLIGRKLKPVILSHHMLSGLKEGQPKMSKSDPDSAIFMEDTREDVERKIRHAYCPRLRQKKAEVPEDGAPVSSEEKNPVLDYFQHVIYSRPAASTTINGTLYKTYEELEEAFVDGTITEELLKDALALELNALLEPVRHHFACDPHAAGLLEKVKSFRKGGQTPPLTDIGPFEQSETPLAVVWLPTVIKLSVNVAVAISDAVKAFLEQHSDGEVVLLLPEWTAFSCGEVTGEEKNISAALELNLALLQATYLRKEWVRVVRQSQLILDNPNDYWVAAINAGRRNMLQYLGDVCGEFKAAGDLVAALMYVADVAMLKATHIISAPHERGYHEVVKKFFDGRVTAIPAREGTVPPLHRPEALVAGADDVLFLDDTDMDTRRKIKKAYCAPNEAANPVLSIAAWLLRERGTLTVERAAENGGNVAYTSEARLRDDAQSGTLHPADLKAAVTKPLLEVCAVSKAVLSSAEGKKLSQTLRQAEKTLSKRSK
Nature of the test: Trypanosoma cruzi tyrosyl tRNA synthetase (TcYRS) _High Tyrosine SOP. Also: in the data most compounds retested in dose-response had high values. The class given is functional. The note with it: 30 µM.

The target of test [10] is T4, Tyrosyl-tRNA synthetase, putative (Trypanosoma cruzi (strain CL Brener)). Nature of the test: Trypanosoma cruzi tyrosyl tRNA synthetase (TcYRS) SOP. The class given is functional. The note with it: 30 µM.
Test [11] addresses Chromo domain-containing protein 1 (Saccharomyces cerevisiae (strain ATCC 204508 / S288c) (Baker's yeast)) (UniProt P32657). Nature of the test: ScCHD-1 Enzyme Inhibition Assay. Also: in the data most compounds retested in dose-response had high values. The class given is functional. The following applies: 30 µM.

Sialic acid-binding Ig-like lectin 9 (Homo sapiens), sequence (Q9Y336 whole entry): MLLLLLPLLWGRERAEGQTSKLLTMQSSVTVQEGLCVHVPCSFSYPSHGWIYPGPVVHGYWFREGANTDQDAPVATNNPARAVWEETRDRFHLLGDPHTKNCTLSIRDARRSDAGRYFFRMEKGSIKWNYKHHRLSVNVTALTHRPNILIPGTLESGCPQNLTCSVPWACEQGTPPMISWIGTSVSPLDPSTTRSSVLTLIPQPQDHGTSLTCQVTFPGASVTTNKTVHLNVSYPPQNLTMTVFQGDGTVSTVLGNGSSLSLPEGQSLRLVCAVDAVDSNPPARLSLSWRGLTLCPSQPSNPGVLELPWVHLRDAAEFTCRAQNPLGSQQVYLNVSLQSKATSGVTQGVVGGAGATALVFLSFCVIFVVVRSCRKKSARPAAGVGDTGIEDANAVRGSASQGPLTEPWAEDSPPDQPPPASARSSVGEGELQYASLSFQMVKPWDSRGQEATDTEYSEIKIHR
Protein translocase subunit SecA (Escherichia coli (strain K12)), sequence (P10408 whole entry): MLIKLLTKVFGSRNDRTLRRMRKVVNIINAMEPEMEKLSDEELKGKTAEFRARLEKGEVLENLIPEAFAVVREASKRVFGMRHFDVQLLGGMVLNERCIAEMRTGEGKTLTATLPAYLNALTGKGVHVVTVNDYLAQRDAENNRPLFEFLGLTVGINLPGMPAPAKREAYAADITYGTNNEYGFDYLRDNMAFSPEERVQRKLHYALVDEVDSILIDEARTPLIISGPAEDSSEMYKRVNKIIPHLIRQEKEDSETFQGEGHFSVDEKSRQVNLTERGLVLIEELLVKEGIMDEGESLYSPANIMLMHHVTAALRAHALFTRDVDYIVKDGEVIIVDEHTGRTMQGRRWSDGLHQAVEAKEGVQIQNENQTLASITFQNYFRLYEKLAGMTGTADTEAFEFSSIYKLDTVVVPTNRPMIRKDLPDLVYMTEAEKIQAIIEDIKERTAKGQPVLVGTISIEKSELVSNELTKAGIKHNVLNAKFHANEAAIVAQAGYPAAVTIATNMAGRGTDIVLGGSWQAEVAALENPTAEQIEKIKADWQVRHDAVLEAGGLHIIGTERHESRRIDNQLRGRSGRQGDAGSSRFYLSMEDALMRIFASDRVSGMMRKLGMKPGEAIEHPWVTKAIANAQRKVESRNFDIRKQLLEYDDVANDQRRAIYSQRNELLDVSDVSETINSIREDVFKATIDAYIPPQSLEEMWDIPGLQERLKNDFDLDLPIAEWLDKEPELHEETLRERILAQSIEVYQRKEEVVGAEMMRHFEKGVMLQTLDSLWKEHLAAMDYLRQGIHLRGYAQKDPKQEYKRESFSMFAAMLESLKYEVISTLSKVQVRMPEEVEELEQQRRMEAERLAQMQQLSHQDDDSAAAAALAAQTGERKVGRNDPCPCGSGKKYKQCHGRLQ
Chromo domain-containing protein 1 (Saccharomyces cerevisiae (strain ATCC 204508 / S288c) (Baker's yeast)), sequence (P32657 whole entry, the tested form may be a part): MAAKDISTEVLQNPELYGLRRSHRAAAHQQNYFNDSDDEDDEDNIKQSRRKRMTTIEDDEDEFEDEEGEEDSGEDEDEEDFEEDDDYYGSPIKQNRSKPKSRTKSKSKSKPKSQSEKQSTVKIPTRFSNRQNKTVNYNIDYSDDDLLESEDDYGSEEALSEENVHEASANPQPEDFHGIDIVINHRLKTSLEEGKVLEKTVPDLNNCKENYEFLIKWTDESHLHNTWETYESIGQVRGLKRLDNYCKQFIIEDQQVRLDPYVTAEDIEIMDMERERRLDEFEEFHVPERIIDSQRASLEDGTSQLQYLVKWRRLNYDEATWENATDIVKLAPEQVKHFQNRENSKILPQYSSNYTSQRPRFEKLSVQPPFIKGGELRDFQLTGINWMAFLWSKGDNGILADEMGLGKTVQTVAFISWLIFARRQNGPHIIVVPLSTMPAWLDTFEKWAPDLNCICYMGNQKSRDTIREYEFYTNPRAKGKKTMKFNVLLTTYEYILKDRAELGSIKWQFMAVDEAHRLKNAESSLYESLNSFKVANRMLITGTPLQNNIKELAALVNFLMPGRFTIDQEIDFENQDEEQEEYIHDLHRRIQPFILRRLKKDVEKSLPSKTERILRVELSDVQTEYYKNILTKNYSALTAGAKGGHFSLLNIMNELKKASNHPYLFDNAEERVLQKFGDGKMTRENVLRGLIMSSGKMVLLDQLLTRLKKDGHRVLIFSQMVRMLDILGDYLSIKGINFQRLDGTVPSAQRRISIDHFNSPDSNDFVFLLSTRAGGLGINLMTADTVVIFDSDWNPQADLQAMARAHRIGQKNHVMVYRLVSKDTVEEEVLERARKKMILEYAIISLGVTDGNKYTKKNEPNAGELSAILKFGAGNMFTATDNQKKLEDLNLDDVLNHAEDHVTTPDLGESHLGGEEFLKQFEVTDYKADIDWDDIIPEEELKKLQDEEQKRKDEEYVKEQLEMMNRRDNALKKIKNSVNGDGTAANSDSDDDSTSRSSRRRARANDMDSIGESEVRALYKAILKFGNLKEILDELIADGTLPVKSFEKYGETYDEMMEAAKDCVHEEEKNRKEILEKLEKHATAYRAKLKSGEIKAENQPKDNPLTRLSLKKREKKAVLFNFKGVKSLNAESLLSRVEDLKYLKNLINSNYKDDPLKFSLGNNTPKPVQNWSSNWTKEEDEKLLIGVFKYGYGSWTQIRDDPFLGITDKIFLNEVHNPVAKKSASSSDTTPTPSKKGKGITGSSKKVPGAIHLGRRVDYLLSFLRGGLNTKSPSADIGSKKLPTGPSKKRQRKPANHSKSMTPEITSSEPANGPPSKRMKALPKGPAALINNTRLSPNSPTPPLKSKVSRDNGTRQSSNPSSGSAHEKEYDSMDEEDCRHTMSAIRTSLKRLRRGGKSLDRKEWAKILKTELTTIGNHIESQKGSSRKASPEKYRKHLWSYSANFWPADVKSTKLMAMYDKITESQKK

For the compound `Cc1csc(N2CCN(CC(=O)Nc3c(C)n[nH]c3C)CC2C)n1` (stereo not drawn), the Percent Effect is -1.64% in test [1]; 21.6% in [2]; -4.71% in test [3]; -7.72% in test [4]; -2.88% in test [5]; -3.51% in test [6]. For the same compound, the Percent Effect in test [7] is 15.4%; in [8] it was 5.89%; in test [9] it was 3.96%; in test [10] it was 13.4%; in test [11], -4.83%.

Regarding `Cc1cnc(CN2CCC(N(C)Cc3nnc(C4CC4)n3C)C2)cn1` (stereo not drawn), the Percent Effect in test [1] was -4.85%; in test [2] it was 0%; in test [3], 1.39%; in test [4], -3.06%; in test [5], -0.0978%; in test [6], 2.73%. Moreover, the Percent Effect in test [7] was 8.67%; in test [8] it was -19.5%; in [9] it was 6.45%; in test [10], 8.64%; in test [11], -2.52%.

With `COc1cccc(F)c1C(=O)N1C[C@@H](CN(C)CCO)[C@@H](CO)C1`, the Percent Effect in test [1] is -8.11%; in test [2] it was 5.2%; in [3], -2.26%; in [4], 3.34%; in test [5], -2.26%; in test [6] it was -5.52%. The Percent Effect was 2.16% in [7]; -11% in test [8]; 2.15% in test [9]; 8.64% in [10]; -0.727% in test [11].

On to `CCOC(=O)[C@]12CCCN(Cc3nccs3)C[C@H]1CN(CCN(C)C)C2`, for which the Percent Effect in test [1] was -2.1%; in [2] it was 13%; in test [3] it was 1.26%; in test [4] it was -3.57%; in [5] it was -0.493%; in [6], 7.1%. Besides, the Percent Effect in [7] was 16.2%; in [8] it was 8.87%; in [9], 2.12%; in [10] it was 8.97%; in test [11], -10.9%.

As to `O=C1CC(c2ccncc2)C2(CCN(C(=O)c3ccc[nH]3)CC2)N1` (stereo not drawn), the Percent Effect in [1] is -2.27%; in test [2] it was 18.9%; in test [3], -1.68%; in test [4], -16.4%; in test [5], 4.01%; in [6] it was -5.41%. For the same compound, the Percent Effect in test [7] is 8.86%; in test [8] it was 14.6%; in [9], 3.24%; in test [10], 15.4%; in [11] it was -0.00396%.

Regarding `Cn1cnc2c1C(COCc1cccnc1)N(Cc1ccccn1)CC2` (stereo not drawn), the Percent Effect in test [1] was -3.69%; in test [2] it was 8%; in [3], -12.6%; in [4], 2.61%; in [5], 7.53%; in test [6] it was -51.8%. Further, the Percent Effect in test [7] is 5.47%; in test [8] it was 3.9%; in test [9], 4.17%; in test [10], -55%; in test [11] it was -7.17%.

Regarding `O=C(CCn1cccn1)N1CCN(CC(F)F)CC1`, the Percent Effect in test [1] is -2.93%; in test [2], 16.2%; in [3], -2.79%; in test [4], -4.78%; in test [5] it was -0.836%; in [6], 0.554%. The Percent Effect in [7] is 4.13%; in test [8], 14.6%; in test [9], 9.9%; in [10], 25.6%; in test [11], -5.97%.

Regarding `Cn1nc(CNC(=O)C2COc3ccccc3O2)cc1C1CC1` (stereo not drawn), the Percent Effect in test [1] was -5.12%; in test [2] it was -2.6%; in test [3], 21.3%; in test [4], -1.75%; in test [5], -3.85%; in [6], -3.23%. The Percent Effect in [7] is 8.36%; in test [8], 1.88%; in test [9] it was 0%; in [10], -6.41%; in test [11] it was -1.13%.
